Test results as given in PubChem BioAssay (NCATS).
Results filed as inconclusive are left out. Entries that show only a call come without a potency. Values without a mark were called inactive. Active and inactive are the calls of the source. Unless noted, calls follow the shape of the full dose curve.

What was measured:
[1] = qHTS for Inhibitors of the Functional Ribonucleoprotein Complex (vRNP) of Lassa (LASV) Arenavirus: LASV Primary Screen - GLuc reporter signal (AID 1347082; calls by dose curve; tested in HEK293 reporter line; also: nearly all actives have a fitted effect of over 60% in size; as to activity change, negative = inhibition: series mostly up to about 57 µM)
[2] = qHTS for Inhibitors of the Functional Ribonucleoprotein Complex (vRNP) of Lassa (LASV) Arenavirus: Viability assay - alamar blue signal for LASV Primary Screen (AID 1347083; calls by dose curve; tested in HEK293 reporter line; also: nearly all actives have a fitted effect of over 80% in size; as to activity change, negative = reduced viability: series mostly up to about 57 µM)
[3] = qHTS for Inhibitors of the Functional Ribonucleoprotein Complex (vRNP) of Lymphocytic Choriomeningitis Arenaviruses (LCMV): Viability assay - alamar blue signal for LCMV Primary Screen (AID 1347085; calls by dose curve; tested in HEK293 reporter line; also: nearly all actives have a fitted effect of over 80% in size; as to activity change, negative = lower viability: series mostly up to about 57 µM)
[4] = molecular target: Nucleoprotein (Lymphocytic choriomeningitis virus (strain Armstrong)) (UniProt P09992); experiment: qHTS for Inhibitors of the Functional Ribonucleoprotein Complex (vRNP) of Lymphocytic Choriomeningitis Arenaviruses (LCMV): LCMV Primary Screen - GLuc reporter signal (AID 1347086); also: nearly all actives have a fitted effect of over 70% in size; as to activity change, negative = inhibition: series mostly up to about 57 µM
Potency is read from the fitted curve at half-maximal effect.

Nucleoprotein (Lymphocytic choriomeningitis virus (strain Armstrong)), sequence (P09992 whole entry, looked up): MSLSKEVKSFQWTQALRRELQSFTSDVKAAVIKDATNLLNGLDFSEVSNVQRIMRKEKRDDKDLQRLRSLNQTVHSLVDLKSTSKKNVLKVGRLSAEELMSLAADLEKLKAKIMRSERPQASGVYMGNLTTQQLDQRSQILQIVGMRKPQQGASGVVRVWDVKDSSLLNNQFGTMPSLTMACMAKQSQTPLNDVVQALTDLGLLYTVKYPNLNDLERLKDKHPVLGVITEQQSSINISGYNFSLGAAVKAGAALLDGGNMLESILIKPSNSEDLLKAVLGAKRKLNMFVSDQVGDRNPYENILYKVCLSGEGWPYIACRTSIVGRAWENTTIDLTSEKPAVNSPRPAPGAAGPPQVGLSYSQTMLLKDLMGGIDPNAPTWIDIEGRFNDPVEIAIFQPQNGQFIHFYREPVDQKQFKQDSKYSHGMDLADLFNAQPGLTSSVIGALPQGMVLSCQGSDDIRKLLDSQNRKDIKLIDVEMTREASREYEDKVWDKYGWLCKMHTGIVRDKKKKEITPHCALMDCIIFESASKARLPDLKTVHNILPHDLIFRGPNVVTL

| SMILES | Potency [1] | Potency [2] | Potency [3] | Potency [4] | activity change, negative = inhibition [1] | activity change, negative = reduced viability [2] | activity change, negative = lower viability [3] | activity change, negative = inhibition [4] |
| --- | --- | --- | --- | --- | --- | --- | --- | --- |
| C[C@H]1O[C@@H](O[C@H]2CC[C@@]3(C)C(CC[C@]4(C)C3C=C[C@]35OC[C@@]6(CCC(C)(C)C[C@H]63)[C@@H](O)C[C@]54C)[C@]2(C)CO)[C@H](O)[C@@H](O[C@@H]2O[C@H](CO)[C@@H](O)[C@H](O)[C@H]2O)[C@H]1O (stereo not given in full) | inactive | inactive | inactive | inactive |  |  |  |  |
| COc1n[nH]c2nncnc12 | inactive | inactive | inactive | inactive |  |  |  |  |
| C/C=C(\C)C(=O)O[C@H]1CC(C)=C2C(=O)C=C(C)C2[C@@H]2OC(=O)[C@@](C)(OC(=O)C=C(C)C)C21 (stereo not given in full) | inactive | inactive | inactive | inactive |  |  |  |  |
| N#CC(=C1Nc2ccccc2S1)c1ccnc(OCc2ccc(CN3CCOCC3)cc2)n1 | 7690 nM (active) | 4320 nM (active) | 1930 nM (active) | 1720 nM (active) |  |  |  |  |
| Cc1ccc([N+](=O)[O-])cc1S(=O)(=O)N(C)N=Cc1cnc2ccc(Br)cn12 | 21.7 nM (active) | 24.3 nM (active) | 61.1 nM (active) | 217 nM (active) |  |  |  |  |
| COc1ccc([C@@H]2[C@@H](O)[C@H](O)[C@@H](C)N2C)cc1OC | inactive | inactive | inactive | inactive |  |  |  |  |
| COC(=O)Cc1ccccc1 | inactive | inactive | inactive | inactive |  |  |  |  |
| CC(C)C[C@H](NC(=O)c1cc2ccccc2s1)C(=O)N1CCN(C(=O)[C@H](CO)NS(=O)(=O)c2ccc(Cl)cc2Cl)CC1 | inactive | inactive | inactive | inactive |  |  |  |  |
| C[C@H](Cn1cnc2c(N)ncnc21)OCP(=O)(O)O | inactive | inactive | inactive | inactive |  |  |  |  |
| CC(C)=CCC/C(C)=C/Cc1c(O)ccc(C(=O)/C=C/c2ccc(O)cc2)c1O | inactive | inactive | inactive | inactive |  |  |  |  |
| CC1(C)C=Cc2c(c3ccccc3[nH]c2=O)O1 | inactive | inactive | inactive | inactive |  |  |  |  |
| C=C1C[C@H](O)[C@@H]2[C@H](OC(=O)[C@H]2C)[C@H]2[C@H](C)[C@@H](O)C[C@@H]12 | inactive | inactive | inactive | inactive |  |  |  |  |
| CC(=O)OC(C)c1ccccc1 (stereo not given) | inactive | inactive | inactive | inactive |  |  |  |  |
| COc1cc2c(cc1CC=C(C)C)C(=O)C[C@@H](c1ccc(O)cc1)O2 | inactive | inactive | inactive | inactive |  |  |  |  |
| C=CC(C)(CCC=C(C)C)OC=O (stereo not given) | inactive | inactive | inactive | inactive |  |  |  |  |
| CC1=CC(=O)O[C@@H]1[C@@]1(C)C[C@H]2OC(=O)C[C@H]3[C@@H](C)C(=O)C(O)=C1[C@@]23CO | inactive | inactive | inactive | inactive |  |  |  |  |
| CN[C@H]1[C@@H](O)[C@@H]2O[C@@H]3O[C@H](C)CC(=O)[C@]3(O)O[C@@H]2[C@@H](NC)[C@H]1O | 5440 nM (active) | 7690 nM (active) | 2430 nM (active) | 1720 nM (active) |  |  |  |  |
| CC1(C)CCc2c([nH]c3ccccc3c2=O)O1 | inactive | inactive | inactive | inactive |  |  |  |  |
| COC1C(O)C(O)C(O)C(O)C1O (stereo not given) | inactive | inactive | inactive | inactive |  |  |  |  |
| COc1ccc(C[C@H]2c3cc(O)c(OC)cc3CC[N+]2(C)[O-])cc1O (stereo not given in full) | inactive | inactive | inactive | inactive |  |  |  |  |

| SMILES | Potency [1] | Potency [2] | Potency [3] | Potency [4] | activity change, negative = inhibition [1] | activity change, negative = reduced viability [2] | activity change, negative = lower viability [3] | activity change, negative = inhibition [4] |
| --- | --- | --- | --- | --- | --- | --- | --- | --- |
| CCCC(=O)OC | inactive | inactive | inactive | inactive |  |  |  |  |
| C/C(=C/CCC(C)(O)C1CC[C@@]2(C)[C@@H]3CC=C4[C@@H](CC[C@H](O[C@H]5O[C@@H](CO)[C@H](O)[C@@H](O)[C@@H]5O)C4(C)C)[C@]3(C)C(=O)C[C@]12C)CO[C@@H]1O[C@H](CO)[C@@H](O)[C@H](O)[C@H]1O (stereo not given in full) | inactive | inactive | inactive | inactive |  |  |  |  |
| C[C@@H](Cc1cc2c(c(C(N)=O)c1)N(CCCO)CC2)NCCOc1ccccc1OCC(F)(F)F | inactive | inactive | inactive | inactive |  |  |  |  |
| CCn1c(-c2nonc2N)nc2cncc(CNC3CCNCC3)c21 | 24300 nM (active) | 17200 nM (active) | 24300 nM (active) | 38500 nM (active) |  |  |  |  |
| CC(C)=CCC[C@](C)(O[C@@H]1O[C@H](CO[C@@H]2OC[C@H](O[C@@H]3OC[C@@H](O)[C@H](O)[C@H]3O)[C@H](O)[C@H]2O)[C@@H](O)[C@H](O)[C@H]1O)C1CC[C@]2(C)C1[C@H](O)CC1[C@@]3(C)CC[C@H](O)C(C)(C)C3[C@@H](O)C[C@]12C (stereo not given in full) | inactive | inactive | inactive | inactive |  |  |  |  |
| COCCOCCOCCOCCOC | inactive | inactive | inactive | inactive |  |  |  |  |
| COc1ccc(C(=O)OC2CC[C@@]3(C)C4CCC5[C@]6(O)C[C@H](O)[C@@]7(O)C(CN8CC(C)CCC8[C@@]7(C)O)[C@]6(O)C[C@@]53O[C@]24O)cc1OC (stereo not given in full) | inactive | inactive | inactive | inactive |  |  |  |  |
| CC[C@@H](C)[C@@H](O)[C@H](C)C(=O)[C@H](C)/C=C(\C)C[C@H](C)[C@@H]1OC(=O)[C@H]1CC | inactive | inactive | inactive | inactive |  |  |  |  |
| C=CCNC1=C2C[C@@H](C)C[C@H](OC)[C@@H](O)[C@@H](C)C=C(C)[C@H](OC(N)=O)[C@@H](OC)C=CC=C(C)C(=O)NC(=CC1=O)C2=O | 8630 nM (active) | 6850 nM (active) | 15300 nM (active) | 4320 nM (active) |  |  |  |  |
| C[C@]12C=CC(=O)C=C1CC[C@@H]1[C@@H]2[C@@H](O)C[C@@]2(C)[C@@H]1CC[C@]2(O)C(=O)CO | inactive | inactive | inactive | inactive |  |  |  |  |
| Cc1coc2c1C(=O)C(=O)c1c-2ccc2c(C)cccc12 | inactive | inactive | inactive | inactive |  |  |  |  |
| CCCCCCCC(=O)C(C)C(=O)N(C)[C@H](Cc1ccc(OC)cc1)C(=O)N(C)[C@H](C(N)=O)C(C)C (stereo not given in full) | inactive | inactive | inactive | inactive |  |  |  |  |
| CC(C)NC[C@@H](C(=O)N1CCN(c2ncnc3c2[C@H](C)C[C@H]3O)CC1)c1ccc(Cl)cc1 | 968 nM (active) | 243 nM (active) | 485 nM (active) | 863 nM (active) |  |  |  |  |
| O=c1cc(-c2ccc(O)c(O)c2)oc2ccccc12 | inactive | inactive | inactive | inactive |  |  |  |  |
| CC(C)OC(=O)c1ccccc1 | inactive | inactive | inactive | inactive |  |  |  |  |
| O=C(O)c1cccc(C(=O)O)n1 | inactive | inactive | inactive | inactive |  |  |  |  |
| CC(C)N(CCCNC(=O)Nc1ccc(C(C)(C)C)cc1)C[C@H]1O[C@@H](n2cc(Br)c3c(N)ncnc32)[C@H](O)[C@H]1O | inactive | inactive | inactive | inactive |  |  |  |  |
| O=c1ccc2ccc(O[C@@H]3O[C@H](CO)[C@@H](O)[C@H](O)[C@H]3O)c(O)c2o1 | inactive | inactive | inactive | inactive |  |  |  |  |
| CC1=C(O)C(=O)CO1 | inactive | inactive | inactive | inactive |  |  |  |  |
| O=Cc1ccc(O)cc1O | inactive | inactive | inactive | inactive |  |  |  |  |

| SMILES | Potency [1] | Potency [2] | Potency [3] | Potency [4] | activity change, negative = inhibition [1] | activity change, negative = reduced viability [2] | activity change, negative = lower viability [3] | activity change, negative = inhibition [4] |
| --- | --- | --- | --- | --- | --- | --- | --- | --- |
| CCC(=O)OCCC(C)CCC=C(C)C (stereo not given) | inactive | inactive | inactive | inactive |  |  |  |  |
| Nc1[nH]c(=O)nc2c1ncn2C1OC(CO)C(O)C1O (stereo not given) | inactive | inactive | inactive | inactive |  |  |  |  |
| N#CC(=C(O)c1ccc(Cl)cc1Cl)c1nc2cc(Cl)ccc2c(=O)[nH]1 | inactive | inactive | inactive | inactive |  |  |  |  |
| CC1(C)C=Cc2c(ccc(C(=O)/C=C/c3ccccc3)c2O)O1 | inactive | inactive | inactive | inactive |  |  |  |  |
| CCNC(=O)Nc1ccc(-c2nc3c(c(N4CCOC[C@H]4C)n2)CCN(C2COC2)C3)cc1 | 1930 nM (active) | 1370 nM (active) | 3060 nM (active) | 1530 nM (active) |  |  |  |  |
| COc1c2ccoc2c(OC[C@@H](OC(C)=O)C(C)(C)O)c2oc(=O)ccc12 | inactive | inactive | inactive | inactive |  |  |  |  |
| COc1ccc(-c2coc3cc(O)ccc3c2=O)cc1OC | inactive | inactive | inactive | inactive |  |  |  |  |
| CC1=CCC[C@@H]2[C@@](C)(CC/C(C)=C/C(=O)O)[C@H](C)CC[C@@]12C | inactive | inactive | inactive | inactive |  |  |  |  |
| Cc1c(O)c2ccccc2oc1=O | inactive | inactive | inactive | inactive |  |  |  |  |
| C/C(=C\CNc1ncnc2c1ncn2[C@@H]1O[C@H](CO)[C@@H](O)[C@H]1O)CO | inactive | inactive | inactive | inactive |  |  |  |  |
| COc1cccc(OC)c1C(=O)O | inactive | inactive | inactive | inactive |  |  |  |  |
| NC(=O)[C@H]1CCCN1C(=O)[C@H](Cc1cnc[nH]1)NC(=O)[C@@H]1CCC(=O)N1 |  |  |  |  | 10.2% [at 5.82 µM] | 6.52% [at 5.82 µM] | -0.247% [at 5.82 µM] | -2.24% [at 5.82 µM] |
| COc1ccc2[nH]cc(CCO)c2c1 | inactive | inactive | inactive | inactive |  |  |  |  |
| COc1c(O)c(O)c2oc(-c3ccccc3)cc(=O)c2c1OC | inactive | inactive | inactive | inactive |  |  |  |  |
| C=C1[C@H]2O[C@H]2[C@@H](OC(C)=O)[C@@]2(C)[C@@H](OC(C)=O)C[C@@H](OC(C)=O)[C@@](C)(O)[C@@H]2[C@@H](OC(C)=O)[C@@]2(O)[C@@H](C)C(=O)O[C@H]2[C@H]1Cl | inactive | inactive | inactive | inactive |  |  |  |  |
| CC1(C)C(N(O)C(=O)Nc2ccc(Cl)cc2)N(c2ccc(Cl)cc2)C(=O)N1CC(=O)NN=CC=Cc1ccc([N+](=O)[O-])o1 (stereo not given) | inactive | inactive | inactive | inactive |  |  |  |  |
| CNC(=O)[C@H]1O[C@@H](n2cnc3c(NCc4ccc(N)cc4)ncnc32)[C@H](O)[C@@H]1O | inactive | inactive | inactive | inactive |  |  |  |  |
| COc1ccc(CC2c3cc(OC)c(OC)cc3CCN2C)cc1O (stereo not given) | inactive | inactive | inactive | inactive |  |  |  |  |
| Cn1cc(C=C2C(=O)Nc3cccnc32)c2ccccc21 | inactive | inactive | inactive | inactive |  |  |  |  |
| COc1cc(/C=C/C(=O)OC[C@H]2O[C@H](OC3(CO)OC(CO)C(O)C3O)[C@H](O)[C@@H](O)[C@@H]2O)ccc1O (stereo not given in full) | inactive | inactive | inactive | inactive |  |  |  |  |
